Bioassay records (PubChem BioAssay)
PLK1 PBD block = inhibitors of human PLK1 polo-box domain binding | P53350 | Plk1 PBD binding of FITC phosphopeptide, fluorescence polarization | Potency, µM, without a hit: max response, negative = inhibition, usual class: inhibitors | actives 2.8% (n = 360,000) | AID 720504; further: series mostly up to about 57 µM; on the % scale 0 is the no-effect control and ±100 the full control effect; nearly all actives have a fitted effect of over 65% in size
Sfp PPTase inh = blocks B. subtilis Sfp PPTase activity | Q9F4F7 | Biochemical Sfp PPTase activity, qHTS | Potency, µM, for inactives: largest response in the series, negative = inhibition, hits mostly inhibitors | actives 3.5% (n = 310,000) | AID 1490;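 further: the enzyme is Sfp with the accession as filed and its product quenches rhodamine fluorescence; 0% = enzyme reaction without inhibitor and -100% = no enzyme wells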
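Reaction rates are the 30-min fluorescence difference (ex 525, em 598 nm) in wells containing 15 nM Sfp, 5 uM rhodamine-CoA and 12.5 uM BHQ-2-YbbR at pH 7.6 with 10 mM MgCl2.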
HP1b chromo inh = HP1-beta chromodomain-methylated histone interaction inhibition; P83916; AlphaScreen HP1-beta / biotin-H3K9me3 peptide binding; Potency, µM (highest dose often 114 µM), for the others: at the highest dose activity change, negative = inhibition, actives largely listed as inhibitors; actives 0.56% (n = 390,000); further: nearly all actives have a fitted effect of over 70% in size
Target sequence (P83916 whole entry, looked up): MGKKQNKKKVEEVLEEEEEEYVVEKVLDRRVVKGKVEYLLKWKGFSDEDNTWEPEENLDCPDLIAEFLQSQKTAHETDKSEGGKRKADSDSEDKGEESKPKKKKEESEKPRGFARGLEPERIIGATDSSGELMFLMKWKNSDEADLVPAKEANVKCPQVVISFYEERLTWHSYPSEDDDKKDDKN
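AlphaScreen: HP1-beta (50 nM) preformed 30 min with biotin-H3(1-18)K9me3 peptide (50 nM) in PBS pH 7.4, 0.01% Tween-20. Compound added for 30 min at RT, then streptavidin donor/nickel chelate acceptor beads (10 ug/mL) for 30 min.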
JMJD2A Tudor = JMJD2A Tudor domain (human) inhibition; O75164; AlphaScreen JMJD2A-Tudor / H3K4me3 peptide binding; Potency, µM (highest dose often 114 µM), inactives show at the highest dose activity change, negative = inhibition, hits mostly inhibitors; actives 4.4% (n = 390,000); further: on the % scale 0 is the no-effect control and ±100 the full control effect; nearly all actives have a fitted effect of over 50% in size
G9a inh = blocks human histone lysine methyltransferase G9a; Q96KQ7; G9a H3K9 monomethylation, AlphaScreen, 2 h; Potency, µM (highest dose often 102 µM), without a hit: top-dose activity, negative = inhibition, most hits filed as inhibitors; actives 8.8% (n = 350,000); AID 504332; further: on the % scale 0 is the no-effect control and ±100 the full control effect; nearly all actives have a fitted effect of over 75% in size
Target sequence (Q96KQ7 913-1193 limits assumed): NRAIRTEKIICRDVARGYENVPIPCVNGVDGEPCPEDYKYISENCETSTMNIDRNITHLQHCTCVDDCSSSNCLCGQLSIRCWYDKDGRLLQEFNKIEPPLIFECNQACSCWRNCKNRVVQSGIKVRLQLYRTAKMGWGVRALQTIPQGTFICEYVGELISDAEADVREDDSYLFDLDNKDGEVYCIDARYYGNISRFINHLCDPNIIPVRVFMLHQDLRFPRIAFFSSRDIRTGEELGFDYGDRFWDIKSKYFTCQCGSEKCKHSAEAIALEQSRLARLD
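Using a bead-based AlphaScreen, monomethylated H3K9 product from 2 h room-temperature reactions (G9a 20 nM, peptide 500 nM, SAM 20 uM) was detected with 0.5 ug/mL rabbit anti-H3K9me1 antibody.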
BAZ2B block = blocks human BAZ2B | AlphaScreen BAZ2B-H3K14Ac peptide displacement | Potency, µM (top dose mostly 114 µM), for the others: at the top dose activity change, negative = inhibition, hits mostly inhibitors | actives 4.4% (n = 360,000) | AID 504333; further: on the % scale 0 is the no-effect control and ±100 the full control effect; nearly all actives have a fitted effect of over 60% in size
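In this displacement format the biotinylated H3(5-23) peptide acetylated at Lys14 serves as ligand at 50 nM, with BAZ2B at 50 nM in PBS pH 7.4 containing 0.01% Tween-20. Donor and acceptor beads are 10 ug/mL final.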
An asterisk follows results filed as active; ? = inconclusive; nt = no result shown; ! = not confirmed by another sample; [ ] = remark or other dose. Hits are enriched below; roughly 12% of the tested compounds scored in any of these assays. The call rests on the fitted dose curve; in most records, active means well fitted curve in the direction sought with a large enough effect; inconclusive means small, poorly fitted or top-dose-only effect, or another doubt; inactive means no such curve, though single readings can be large; an effect the other way counts as inactive or inconclusive. Potency means the concentration at half of the fitted maximal effect.

SMILES	PLK1 PBD block	Sfp PPTase inh	HP1b chromo inh	JMJD2A Tudor	G9a inh	BAZ2B block
O=C(NC(NC(=O)c1ccccc1)c1ccccc1)c1ccccc1	-28.2%	2.1%	16.6%	-29.7%	-1.6%[59 µM]	-32.2%
O=C(Nc1ccc2c(c1)OCCO2)c1c(F)cccc1F	-4.2%	7.2%	8.4%	-19.6%	-5.7%[59 µM]	4.5%
Cc1cc(C)c(NC(=O)CCCN2C(=O)COc3ccc(C)cc32)c(C)c1	nt	nt	15.8%	0.0%	4.3%[59 µM]	1.9%
Oc1ccc2ccccc2c1C=NCc1cn2ccsc2n1	?	14.9%	-4.6%	?	8.91µM*	-34.5%
CCN(c1ccc(NC(=O)c2ccc(N3CCCC3=O)cc2)cc1)C(C)C	-1.1%	nt	-2.0%	-16.2%	3.55µM*	-24.8%
C#CCCCC(=O)Nc1ccccc1	nt	19.1%	nt	nt	nt	nt
CCN1CCOC(=O)C1CC(=O)Nc1cccc(OC)c1 (stereo unspecified)	nt	nt	3.8%	-7.5%	?	-30.4%
CC(C)(C)C(=O)OCc1cc(=O)n2nc(C3CCCCC3)sc2n1	nt	nt	-20.1%	-22.3%	12.7%[59 µM]	-12.1%
S=C(NCCc1ccccc1)Nc1c(Cl)cccc1Cl	26.7µM*	31.6µM*	56.4%	1.4%	?	-6.6%
C/C(=N\NC(=O)c1ccoc1C)c1ccc(Cl)s1	-2.2%	12.3%	19.0%	-13.5%	8.6%	-10.3%
O=C(Cc1sc(-c2ccccc2)nc1-c1ccccc1)Nc1ccccc1	-4.1%	8.5%	25.6%	-11.2%	12.2%[12.7 µM]	-3.8%
CC(=O)Nc1cc(NC(C)=O)c(N=Nc2ccccc2)cc1C	-4.2%	-2.4%	19.6%	-27.5%	10.2%	-17.5%
COc1ccc(-n2nnnc2SCC(=O)N2CCN(C(=O)c3ccco3)CC2)cc1OC	18.9µM*	-9.9%	-15.7%	?	-10.4%[59 µM]	-8.1%
Cc1ccc(S(=O)(=O)N(C)c2ccc(C(=O)N(CC(C)C)C3CCS(=O)(=O)C3)cc2)cc1 (stereo unspecified)	1.1%	nt	5.8%	-19.3%	-26.9%	-37.0%
O=C(COc1ccc2ccccc2c1)NCCNC(=O)COc1ccc2ccccc2c1	-1.2%	2.4%	8.4%	-12.7%	?	?
Cc1cc(C)n(-c2ccc(C(=O)Nc3cc(S(=O)(=O)N(C)C)ccc3Cl)cc2)n1	-6.5%	15.3%	29.8%	?	79.4µM*	5.1%
CCC(=O)C(C(=O)OC)[C@H](CCc1ccccc1)NC(=O)OC (stereo partly specified)	nt	9.7%	nt	nt	nt	nt
CCN(CC)C(=O)CC(c1cc(OC)c(OC)c(OC)c1)c1c(O)cc(OC)cc1OC (stereo unspecified)	-3.7%	18.9%	35.1%	-20.7%	18.3%[12.7 µM]	0.6%
O=c1c2c([N+](=O)[O-])cc([N+](=O)[O-])cc2sn1-c1ccc(Br)cc1	2.67µM*	8.91µM*	7.94µM*	17.8µM*	1.41µM*	5.01µM*
C=CCNC(=O)/C(C#N)=C\c1cc(Cl)c(O)c(OCC)c1	5.0%	1.0%	9.2%	-11.0%	11.2µM*	-15.1%
CCOc1ccc(NC(=O)Cn2cc(C(=O)c3ccc(F)cc3)c(=O)c3cc4c(cc32)OCO4)cc1	nt	nt	38.6%	-12.6%	1.7%[59 µM]	-10.1%
Cc1nnc(SCC(=O)Nc2cc(S(C)(=O)=O)ccc2Cl)n1Cc1ccccc1	-1.7%	14.7%	23.6%	-2.8%	43.6%	-2.0%
COc1ccccc1Oc1c(NS(=O)(=O)c2ccc(C(C)(C)C)cc2)nc(-c2ncccn2)nc1OCCO	nt	56.2µM*	nt	nt	9.6%[12.7 µM]	nt
O=C(c1ccc(Cl)cc1)N(Cc1ccco1)Cc1ccco1	nt	nt	2.3%	-28.6%	-46.3%[59 µM]	?
O=C(Nc1sc2c(c1C(=O)O)CCCC2)c1cccc(Cl)c1	?	-8.0%	-6.9%	-24.9%	-15.6%	-12.3%
SMILES	PLK1 PBD block	Sfp PPTase inh	HP1b chromo inh	JMJD2A Tudor	G9a inh	BAZ2B block
O=S(=O)(c1cccs1)N1CN(Cc2ccco2)c2nc3ccccc3nc21	-3.9%	?	-6.5%	?	39.8µM*	?
Cc1ccc2nc(-c3ccc(NC(=O)COC(=O)c4cncc(Br)c4)cc3)sc2c1	-16.8%	-10.1%	12.4%	-4.7%	25.1µM*	-5.3%
COc1ccc(NC(=O)c2ccc(=O)[nH]c2)cc1S(=O)(=O)N1CCCCC1	nt	-4.0%	nt	nt	17.1%[59 µM]	7.5%
O=S(=O)(NC(=S)c1ccccc1)c1ccc(F)cc1	?	-2.9%	-4.9%	-18.5%	79.4µM*	-6.7%
C=CCNCC#CCOc1ccc(OC)cc1	0.6%	-18.6%	?	6.31µM*	10µM*	?
Cc1cn(CC(=O)NCc2ccc(N(C)C)cc2)c(=O)[nH]c1=O	-23.5%	nt	3.0%	-29.5%	nt	nt
CCc1c(C)sc(NC(=O)OC)c1C(=O)N1CCCCC1	?	50.1µM*	-9.1%	-16.8%	?	-2.7%
CCN(CC)C(=O)Cn1cc(S(=O)(=O)CC(=O)Nc2cccc(NC(C)=O)c2)c2ccccc21	-11.2%	nt	nt	nt	nt	nt
Cc1ccc(CN2C(=O)C(CC(C)C)Nc3ncnc(N4CCN(c5ccccn5)CC4)c32)cc1 (stereo unspecified)	-17.9%	nt	19.1%	79.4µM*	?	?
Cc1ccc(NC(=O)CSc2cn[nH]n2)cc1	-3.5%	16.5%	36.6%	-11.0%	50.1µM*	3.2%
CCn1nnc(-c2ccccc2NC(=O)c2cnccn2)n1	-8.0%	nt	27.3%	-7.4%	nt	nt
COc1cc(NC(=O)C2=C(N3CCOCC3)/C(=C\c3ccc(N(C)C)cc3)CCC2)cc(OC)c1OC	-15.2%	-20.2%	?	28.2µM*	?	39.8µM*
CN1CCN(C(=S)c2ccc(-c3cccc(Cl)c3Cl)o2)CC1	-2.3%	-13.1%	44.7µM*	28.2µM*	39.8µM*	?
COC(=O)c1ccc2c(=O)n(CCN3CCOCC3)c(SCC(=O)Nc3ccccc3OC)nc2c1	0.5%	nt	nt	nt	nt	nt
COc1ccc(S(=O)(=O)N(CCO)c2ccccc2CN(C)CC=Cc2ccc(Cl)cc2)cc1	nt	-3.1%	nt	nt	10.5%[59 µM]	nt
CC1CCCC(C)N1/N=C/c1ccc(O)c(O)c1 (stereo unspecified)	-3.9%	44.7µM*	?	22.4µM*	3.55µM*	?
COc1cc(OC)cc(C(=O)NC(=S)NCc2ccco2)c1	-5.6%	-12.8%	-0.2%	-33.6%	44.7µM*	-7.4%
CCOc1ccc2nc(NC(=O)c3cc(=O)c4cc(C)cc(C)c4o3)sc2c1	nt	nt	33.7%	-17.0%	4.1%[59 µM]	-1.0%
NC(=NCCCCCCN=C(N)/N=C(\N)Nc1ccc(Cl)cc1)/N=C(\N)Nc1ccc(Cl)cc1	-4.9%	28.2µM*!	23.2%	-31.7%	14.1µM*!	-28.1%
COc1ccc(CCNCC(=O)Nc2ccccc2C(F)(F)F)cc1	26.7µM*	-12.2%	?	3.16µM*	2.51µM*	50.1µM*
CCn1c(SCc2nc3ccccc3s2)nnc1-c1ccccc1	-9.5%	18.9%	38.0%	-10.4%	?	-5.0%
